Source: PubChem
RecA splice inh: Mtb RecA intein splicing inhibition; cell-free RecA intein splicing, fluorescence; P9WHJ3; 290,000 compounds, 0.75% hits; inhibition, % (test concentration not listed); in the data active = inhibition above about 30%
Rv3671c protease: Rv3671c (M. tuberculosis) protease inhibition; inhibition, % at 5.96 µM; 320,000 compounds, 0.048% hits; in the data active = inhibition above about 38%;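 note: extracellular domain of Rv3671c used as enzyme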
GDH-TPI counter: inhibits GDH-TPI coupling enzymes, artifact for Mtb FBA screen; GDH-TPI coupled enzyme counterscreen, NADH absorbance; 360,000 compounds, 1.2% hits; AID 588335; inhibition, % at 4.8 µM; in the data active = inhibition above about 30%
UGM FP inh: blocks M. tuberculosis UGM enzyme; inhibition, % at 10 µM; purified UGM, fluorescence polarization probe displacement; 320,000 compounds, 0.06% hits; in the data active = inhibition above about 10%, passing the limit was not always enough
Target sequence (P9WIQ1 whole entry, looked up): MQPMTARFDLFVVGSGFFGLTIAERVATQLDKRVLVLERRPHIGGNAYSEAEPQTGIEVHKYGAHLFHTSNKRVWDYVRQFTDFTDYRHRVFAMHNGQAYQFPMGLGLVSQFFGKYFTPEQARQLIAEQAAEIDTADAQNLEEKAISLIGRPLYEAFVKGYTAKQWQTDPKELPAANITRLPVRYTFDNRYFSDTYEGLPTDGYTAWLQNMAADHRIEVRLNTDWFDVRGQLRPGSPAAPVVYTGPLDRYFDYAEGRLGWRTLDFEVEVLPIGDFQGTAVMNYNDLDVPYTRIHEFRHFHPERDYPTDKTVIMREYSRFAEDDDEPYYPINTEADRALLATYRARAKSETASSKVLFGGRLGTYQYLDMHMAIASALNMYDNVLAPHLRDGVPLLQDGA
Mtb FBA inh: Mtb fructose-bisphosphate aldolase inhibition | 360,000 compounds, 2.3% hits | purified M. tuberculosis FBA, fluorescence read-out | inhibition, % at 1 µM | P9WQA3; in the data active = inhibition above about 27%
Mtb betalactam: beta-lactam sensitization of Mtb H37Rv; M. tuberculosis H37Rv growth with meropenem, percent inhibition; inhibition, % at 25 µM; 330,000 compounds, 0.27% hits; AID 434955; call rule not given here;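 note: growth measured after seven days incubation then overnight dye step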
Hits are given with their value; n = inactive; x = no result shown; + = active, no number. A selection: hits, their analogues and other compounds. The true share with any hit is near 4%.

SMILES	RecA splice inh	Rv3671c protease	GDH-TPI counter	UGM FP inh	Mtb FBA inh	Mtb betalactam
O=C(COC(=O)/C=C/c1ccccc1Cl)NCCc1ccc(Cl)cc1Cl	n	n	n	n	n	n
Clc1ccc(C=NN2CCCCCC2)cc1Cl	x	x	n	x	n	x
COc1cc2c(cc1OC)CN(c1ncccc1[N+](=O)[O-])CC2	n	n	n	n	n	n
CC(C)(C)c1cc(C(=O)O)n[nH]1	n	n	n	n	n	n
Cc1c(NC(=S)N/N=C/C=C/c2ccccc2)c(=O)n(-c2ccccc2)n1C	n	n	62	n	n	n
CC1CCCCC1NC(=O)NC(=O)COC(=O)c1nccnc1N (stereo not drawn)	x	n	n	n	118	n
CC1CN(S(=O)(=O)c2ccc(C(=O)Nc3nccs3)cc2)CC(C)O1 (stereo not drawn)	n	n	43	n	n	n
COc1ccccc1C(=O)Nc1ccc(S(=O)(=O)Nc2cnc3ccccc3n2)cc1	n	n	n	n	n	n
CCCCNC(=O)c1cc2c(-c3ccc(Cl)cc3)nn(C)c2s1	x	n	n	n	n	n
CNC(=O)c1ccc(Nc2nnc(-c3ccc(C(N)=O)cc3)c3ccccc23)cc1	n	n	39	n	n	n
CC1C2(C)OCC(C#N)(C(=N)O2)C1(C#N)C#N (stereo not drawn)	n	n	x	n	x	n
OC(COCc1cccs1)CN1CCN(c2cccc(Cl)c2)CC1 (stereo not drawn)	n	n	n	n	n	n
Cc1ccc(C(NC(=O)C2CCN(CCCOc3ccccc3)CC2)c2ccccn2)cc1 (stereo not drawn)	x	x	n	x	n	x
CCCCCCOC(=O)c1ccc(OC(=O)c2cccnc2)cc1	61.1	n	n	n	n	n
COc1ccc2cc3cc(C(=O)Nc4cc(OC)c(OC)c(OC)c4)oc3nc2c1	n	n	n	n	n	n
O=C(c1csc2c1CCCC2)N1CCCCC1	n	n	n	n	n	n
CCCc1cc(=O)oc2cc(OCC(=O)N3CCC(C(N)=O)CC3)ccc12	x	n	n	n	n	n
CCCNC(=O)C1(C)CCCN(C(=O)C(c2ccccc2)c2ccccc2)C1 (stereo not drawn)	x	x	n	x	n	x
COC(=O)CN1C(=O)C2(C(C#N)=C(N)Oc3ccccc32)C2=C1CC(C)(C)CC2=O (stereo not drawn)	n	n	n	n	n	n
CN(C)C=NC(=O)c1cc(C(=O)c2ccccc2)c[nH]1	n	n	n	n	n	n
O=C(NCc1cccnc1)/C(=C\c1ccc(-c2ccc(Cl)c(Cl)c2)o1)S(=O)(=O)c1ccccc1	n	n	31	n	n	n
O=[N+]([O-])c1cc([N+](=O)[O-])c(Oc2cc(F)cc(F)c2)cc1NN1CCCCC1	x	n	n	n	n	n
CCOc1ccc(C(=O)N/N=C(\c2ccccc2)c2ccccn2)cc1	n	n	32.5	n	n	n
Cc1ccc(C2=N/C(=C\N(C)C)C(=O)O2)cc1	n	n	44.6	n	n	x
Cc1[nH]c(=O)[nH]c(=O)c1S(=O)(=O)N1CCCC(C(=O)NCCc2ccccc2)C1 (stereo not drawn)	n	n	n	n	n	n
SMILES	RecA splice inh	Rv3671c protease	GDH-TPI counter	UGM FP inh	Mtb FBA inh	Mtb betalactam
CCOC(=O)c1[nH]c2ccc(OCC)cc2c1NC(=O)CN1CCN(c2ccccc2)CC1	n	n	n	n	n	n
CCOC(=O)c1c[nH]c(=S)n(-c2ccccc2)c1=O	n	n	38.8	n	n	n
CCCc1[nH]nc2c1C(c1ccncc1)C(C#N)=C(N)O2 (stereo not drawn)	32	n	n	n	n	n
CC(OC(=O)c1c2c(nc3ccccc13)/C(=C\c1ccc3c(c1)OCO3)CCC2)C(=O)Nc1ccc(S(N)(=O)=O)cc1 (stereo not drawn)	x	x	n	x	n	x
CC(C)C(NC(=O)CNC(=O)OC(C)(C)C)C(=O)NCc1ccc(Cl)cc1 (stereo not drawn)	n	n	n	n	n	n
O=C(NN1C(=O)c2ccccc2NC1c1ccoc1)c1ccccc1 (stereo not drawn)	n	n	n	n	n	n
O=c1[nH]c(NCCCO)nc2c1C1(CCCC1)Cc1ccccc1-2	n	n	n	n	183.8	n
N#Cc1c(NC(=O)c2ccccc2Cl)n(Cc2ccccc2)c2nc3ccccc3nc12	x	n	n	n	35	n
Cc1cccc(Nc2nc(N)nc(N)c2N=O)c1	x	x	31	x	n	x
COc1nc(NCCO)nc(Nc2ccc([N+](=O)[O-])cc2)n1	n	n	31	n	n	n
COCCNC(=O)Cn1nc(C)c([N+](=O)[O-])c1C	n	n	n	n	n	n
CN1CCN(C2=C(Cl)C(=O)c3ccccc3C2=O)CC1	x	x	n	x	n	x
CC1CCCC(NC(=O)NC(=O)CCl)C1C (stereo not drawn)	48	n	n	n	n	n
CC[C@H](C)[C@H](NC(=O)CNC(=O)COc1cc2c(c3oc(=O)cc(C)c13)CCC(C)(C)O2)C(=O)O	n	n	n	n	+	n
COc1cccc(/C=C/C(=O)NCc2ccc(S(N)(=O)=O)cc2)c1	n	n	n	n	28	n
COc1cc(OC)c(OC)cc1/C=C1\SC(N2CCCCC2)=NC1=O	n	n	n	n	n	n
CCc1cc(=O)oc2c(C)c(OCC(=O)N3C[C@H]4C[C@@H](C3)c3cccc(=O)n3C4)ccc12	n	n	n	n	n	n
N/C(=N\OC(=O)c1ccccc1)C(C(=O)NOC(=O)c1ccccc1)C1CCCCC1 (stereo not drawn)	x	x	n	x	n	x
Clc1ccc(-c2cn3cccnc3n2)cc1	n	n	n	n	+	n
O=C(CSc1ccc2nnc(-c3ccccn3)n2n1)NCc1ccc2c(c1)OCO2	n	n	n	n	n	n
COC(=O)C1=C(c2ccc(OC(F)(F)F)cc2)C[C@@H]2CC[C@H]1N2C(=O)N1CCOCC1	x	n	n	n	n	n
COC(=O)c1ccc(COc2ccc(/C=C(\C#N)c3nc4ccccc4[nH]3)cc2OC)o1	n	n	32.1	n	n	n
CCOC(=O)c1ccc(Nc2ncnc3ccccc23)cc1	n	n	57	n	n	n
O=C(c1cc(-c2ccncc2)nc2ccccc12)N1CCN(Cc2ccccc2)CC1	x	n	n	n	n	n
CCN(C[C@H]1N[C@@](CC)(C(=O)OC)[C@H]2C(=O)N(Cc3ccccc3)C(=O)[C@@H]12)C(=O)c1ccc(F)cc1	x	n	n	n	n	n
N#Cc1c(NC(=O)c2cc(C3CC3)on2)sc2c1CCC2	n	n	34	n	n	n
CCNC(=S)N=Nc1c(O)[nH]c2ccc([N+](=O)[O-])cc12	45	n	n	n	n	n
Cc1ccc(NC(=O)NC(=O)CN2CCCC2c2ccc3c(c2)OCCO3)cc1C (stereo not drawn)	x	n	n	n	n	n
O=C(N/N=C/C(Cl)=C/c1ccc([N+](=O)[O-])cc1)C(=O)Nc1cccc(C(=O)O)c1	n	n	37	n	n	n
